This is a sample that favours compounds with a hit; in the whole collection about 3.8% have one here.
tim10-1 inh – tim10-1 yeast growth inhibition | inhibition, % at 20 µM | S. cerevisiae tim10-1 ts strain growth, BacTiter-Glo, 24 h | 330,000 compounds, 2.2% hits;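 active = inhibition of at least 40%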;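 note: mutant grown at 25 °C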
B2AR ag – agonists of human beta-2 adrenergic receptor inducing internalization. P07550. Am2.2-beta2AR cells, FAP receptor internalization, flow cytometry. response, % (concentration not given with the values). 340,000 compounds, 0.43% hits;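 active = response above a set limit, near 3 SD of response in nonfluorescent compounds, cut at about 42% in these data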
Target sequence (P07550 whole entry, looked up): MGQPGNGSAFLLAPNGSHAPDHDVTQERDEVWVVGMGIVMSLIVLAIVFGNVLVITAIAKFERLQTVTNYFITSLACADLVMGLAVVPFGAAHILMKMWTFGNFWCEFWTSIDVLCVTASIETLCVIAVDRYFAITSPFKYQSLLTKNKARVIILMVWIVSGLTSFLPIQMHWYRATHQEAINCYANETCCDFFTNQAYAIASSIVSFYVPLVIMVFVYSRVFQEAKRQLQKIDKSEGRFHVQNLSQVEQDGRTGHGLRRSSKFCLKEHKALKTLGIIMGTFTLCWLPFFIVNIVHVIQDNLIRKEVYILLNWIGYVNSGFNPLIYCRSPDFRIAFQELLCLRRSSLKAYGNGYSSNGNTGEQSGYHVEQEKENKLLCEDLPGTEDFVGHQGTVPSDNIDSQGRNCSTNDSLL
tim23-1 inh – inhibits growth of tim23-1 mutant yeast; S. cerevisiae tim23-1 growth, BacTiter-Glo luminescence, 24 h; inhibition, % at 20 µM; 330,000 compounds, 1.3% hits;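 active = growth inhibition of the mutant yeast at or above 50%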;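 note: temperature-sensitive mutant grown at 25 °C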
PfHsp90 yeast 2 – inhibits growth of yeast expressing Plasmodium falciparum Hsp90; inhibition, % at 9.4 µM; 310,000 compounds, 0.32% hits; S. cerevisiae expressing PfHsp90, BacTiter-Glo ATP, 48 h; yeast lacking PDR1 and PDR3 efflux regulators;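 active = every replicate shows inhibition above about 80%, whatever the replicate mean, limit read from the data; inconclusive = mean inhibition reaches the set limit but some replicate falls short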
TIM10 inh – growth inhibitors of TIM10 yeast strain; AID 463195; S. cerevisiae TIM10 strain growth, BacTiter-Glo luminescence, 24 h; inhibition, % at 10 µM; 330,000 compounds, 1.4% hits;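 active = inhibition of 40% or more at the single tested concentration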;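 note: wild-type TIM10 isogenic control strain grown at permissive 25 °C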
tim10-1 confirm – confirmation of tim10-1 mutant yeast growth inhibitors. inhibition, % at 20 µM. shares compounds with tim10-1 inh. S. cerevisiae tim10-1 ts strain growth, BacTiter-Glo, 24 h. 7,400 compounds, 56% hits;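 active = inhibition of yeast growth at or above a set limit in either of two repeat tests at 20 µM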;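 note: tim10-1 mutant grown at permissive 25 °C to find synthetic lethal compounds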
tim10 confirm – confirmation of TIM10 yeast growth inhibitors; AID 463215; S. cerevisiae tim10 strain growth, BacTiter-Glo luminescence, 24 h; inhibition, % at 10 µM; 4,600 compounds, 63% hits; shares compounds with TIM10 inh;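 active = inhibition of yeast growth at or above a set limit in either of two replicates at 10 µM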; note: this counterscreen used the strain with wild-type TIM10
tim23-1 conf – confirmation of tim23-1 mutant yeast growth inhibitors; S. cerevisiae tim23-1 growth, BacTiter-Glo luminescence, 24 h; inhibition, % at 20 µM; AID 463218; 4,400 compounds, 83% hits; shares compounds with tim23-1 inh;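 active = inhibition above about 39% in either of two replicate wells at 20 µM, limit read from the data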;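 note: temperature-sensitive tim23-1 mutant grown at 25 °C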
Beta2AR ag CP1 – agonists of human beta-2 adrenergic receptor | shares compounds with B2AR ag | Am2.2-beta2AR cells, FAP surface receptor, flow cytometry; active compounds read low | 1,100 compounds, 25% hits | percent response (surface receptor), % at 10 µM | AID 540358;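 active = surface receptor percent response at or below 58%, roughly 3 SD from nonfluorescent compounds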
B2AR FAP counter – flagged in Am2.2 fluorescence counterscreen for beta-2AR agonists; shares compounds with B2AR ag; Am2.2 cells, FAP fluorogen flow cytometry; active compounds read low; calls only at 10 µM; 1,100 tested, under 10 active;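 active = percent response below a set limit in fluorescence channel 1 and below 50% in channel 8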
Large screens that a line does not name were inactive (follow-up assays come after a bar, where shown).

CN(C(=O)C1CCN(S(=O)(=O)c2ccccc2)CC1)c1c(N)n(Cc2ccccc2)c(=O)[nH]c1=O	none
COc1ccc(CCn2c(=N)c(C(=O)NC3CCCC3)cc3c(=O)n4cccc(C)c4nc32)cc1	none
Cc1ccc(S(=O)(=O)N2CCN(C(=O)COC(=O)c3cnc(C)cn3)CC2)c(C)c1	none (no result: PfHsp90 yeast 2)
CC(NC(=O)COC(=O)c1cccc(S(=O)(=O)N2CCCC2)c1)c1ccccc1 (stereo unspecified)	none
Cc1cc(Nc2ccccc2)nn1C(=O)c1ccc(Br)cc1	tim10-1 inh 53, B2AR ag 50 | tim10-1 confirm inactive | Beta2AR ag CP1 inactive | B2AR FAP counter inactive
CCOC(=O)C(=Cc1ccc(-n2cncn2)cc1)C(=O)OCC	tim10-1 inh 62, tim23-1 inh 52, PfHsp90 yeast 2 inconclusive, TIM10 inh 67 | tim10-1 confirm 52 | tim10 confirm 47 | tim23-1 conf 71
COc1ccc(S(=O)(=O)N(Cc2cccnc2)Cc2cc3ccccc3[nH]c2=O)cc1	none | Beta2AR ag CP1 inactive | B2AR FAP counter inactive
CC(C)c1nnc(NC(=O)CCS(=O)(=O)c2nc(-c3cccs3)cc(C(F)(F)F)n2)s1	tim10-1 inh 61, B2AR ag 97 (no result: PfHsp90 yeast 2) | tim10-1 confirm 45 | Beta2AR ag CP1 55 | B2AR FAP counter inactive
COC1=C(C)C(O)=C(C(=O)/C=C/c2ccccc2)C(=O)C1(C)C	tim10-1 inh 43.8, tim23-1 inh 57.0 | tim10-1 confirm inactive | tim23-1 conf 48.0
C/C=C(/C(=C/C)c1ccc(O)cc1)c1ccc(O)cc1	tim10-1 inh 44 | tim10-1 confirm 43 | Beta2AR ag CP1 inactive | B2AR FAP counter inactive
CSc1nc2ccccc2cc1/C=C(\C#N)c1ccccc1	none
O=C(CNC(=O)c1ccc(Br)o1)NCc1ccccc1Cl	none
CCOC(=O)c1ccc(NC(=O)Cn2nnc(-c3ccccc3C)n2)cc1	none | Beta2AR ag CP1 inactive | B2AR FAP counter inactive
CN1OC[C@@H]2CN[C@H](c3cccc(-c4ccc(C#N)cc4)c3)C[C@@H]21	none (no result: tim10-1 inh, tim23-1 inh, TIM10 inh)
COc1ccc(NC(=O)Cn2nnc(-c3ccc(CN4CCOCC4)cc3)n2)c(OC)c1	none | Beta2AR ag CP1 inactive | B2AR FAP counter inactive
Cc1ccccc1CSCCNC(=O)CSCc1ccc([N+](=O)[O-])cc1	none
CCn1nnc(NC(=S)NC(=O)c2ccc(-c3cccc(Cl)c3)o2)n1	none | Beta2AR ag CP1 inactive | B2AR FAP counter inactive
COc1ccccc1C(=O)Nc1ccc(S(=O)(=O)N2CCCCC2c2cccnc2)cc1 (stereo unspecified)	tim10-1 inh 64, TIM10 inh 63 | tim10-1 confirm 70 | tim10 confirm 78 | Beta2AR ag CP1 inactive | B2AR FAP counter inactive
O=[N+]([O-])c1ccc(-[n+]2ccc3ccccc3c2)c([N+](=O)[O-])c1	tim10-1 inh 58, B2AR ag 47, TIM10 inh 50 | tim10-1 confirm 52 | tim10 confirm 52 | Beta2AR ag CP1 40 | B2AR FAP counter inactive
CCN1C(=O)/C(=C\c2ccc3c(c2)OCO3)C(C(=O)OC)=C1C	tim10-1 inh 46.5, TIM10 inh 56.3 (no result: PfHsp90 yeast 2) | tim10-1 confirm 45.2 | tim10 confirm 42.9 | tim23-1 conf 61.7
CCOC(=O)N1CCN(c2nnc(-c3ccc(C)cc3)c3ccccc23)CC1	tim10-1 inh 52, B2AR ag 45, tim23-1 inh 61 | tim10-1 confirm 34 | tim23-1 conf 48 | Beta2AR ag CP1 33 | B2AR FAP counter inactive
CCCOc1ccc(-c2nnn(CC(=O)Nc3cccc(C(=O)OC)c3)n2)cc1	none | Beta2AR ag CP1 inactive | B2AR FAP counter inactive
COc1cc(C(=O)Oc2c(CN3CCOCC3)cc(Cl)c3cccnc23)cc(OC)c1OC	none | Beta2AR ag CP1 inactive | B2AR FAP counter inactive
O=[N+]([O-])c1cnc(Sc2ccncn2)s1	tim10-1 inh 47, B2AR ag 92, tim23-1 inh 68, PfHsp90 yeast 2 103, TIM10 inh 82 | tim10-1 confirm 49 | tim10 confirm 95 | tim23-1 conf 53 | Beta2AR ag CP1 16 | B2AR FAP counter inactive
CC(C)N(C(=O)[C@H]1C[C@H](CC(=O)NCCc2ccccn2)C(=O)N2CCc3c([nH]c4cc(CCC(=O)N(C)C)ccc34)[C@]12C)C(C)C	none
Cc1ccc(-c2csc3ncnc(Sc4nnc(CN5CCCCCC5=O)o4)c23)cc1	tim10-1 inh 40, B2AR ag 42, TIM10 inh 56 | tim10-1 confirm 36 | tim10 confirm 39 | Beta2AR ag CP1 inactive | B2AR FAP counter inactive
COc1ccccc1-c1cc(C(F)(F)F)nc(S(=O)(=O)CCCC(=O)Nc2cc(C)on2)n1	none
Cc1cccc(C)c1NC(=O)Cn1nnc(-c2ccc(N3CCOCC3)cc2)n1	none | Beta2AR ag CP1 inactive | B2AR FAP counter inactive
COc1cc(Br)cc(CNc2ccc(F)c([N+](=O)[O-])c2)c1O	tim10-1 inh 55, tim23-1 inh 54, TIM10 inh 44 | tim10-1 confirm 33 | tim10 confirm 40 | tim23-1 conf 56
CCn1nc(NS(=O)(=O)c2ccc(C)cc2)c2cc3ccccc3nc21	tim10-1 inh 44 | tim10-1 confirm inactive | Beta2AR ag CP1 inactive | B2AR FAP counter inactive
Cc1ccc(C(=O)O/N=C(\N)Cc2cccs2)cc1[N+](=O)[O-]	tim10-1 inh 43.2, tim23-1 inh 88.2, TIM10 inh 82.7 | tim10-1 confirm 66.7 | tim10 confirm 85.1 | tim23-1 conf 83.1
Oc1ccc(Br)cc1-c1cc(-c2ccco2)[nH]n1	tim10-1 inh 48, tim23-1 inh 68, TIM10 inh 43 | tim10-1 confirm 32 | tim10 confirm 34 | tim23-1 conf 52
CN(C)c1nc(=NCc2ccco2)ss1	none (no result: tim10-1 inh, tim23-1 inh, TIM10 inh) | Beta2AR ag CP1 inactive | B2AR FAP counter inactive
O=C(/C(=C/c1ccc(Cl)cc1)c1nc2ccccc2[nH]1)c1ccccc1	tim10-1 inh 42.3, tim23-1 inh 51.0, PfHsp90 yeast 2 98.0, TIM10 inh 51.4 | tim10-1 confirm 37.5 | tim10 confirm 35.2 | tim23-1 conf 57.5
COc1ccc(C(=O)Oc2c(CN3CCOCC3)cc(Cl)c3cccnc23)cc1	tim10-1 inh 41.0, tim23-1 inh 54.4 | tim10-1 confirm 33.4 | tim23-1 conf 45.5
CC(C)Cc1nc2oc3c(Cl)ncnc3c2c2c1CCC2	tim10-1 inh 50, B2AR ag 110, tim23-1 inh 55 | tim10-1 confirm 36 | tim23-1 conf 55 | Beta2AR ag CP1 20 | B2AR FAP counter inactive
Cc1nc2c(-c3ccc(F)cc3)cnn2c(N)c1-c1ccccc1	tim10-1 inh 46, tim23-1 inh 74, TIM10 inh 45 | tim10-1 confirm 35 | tim10 confirm 52 | tim23-1 conf 42
Cc1ccc(C2(C)NC(=O)N(CC(=O)NC(=O)NC(C)C)C2=O)cc1 (stereo unspecified)	none
NC1CCN(c2cccc(Cl)n2)CC1	none (no result: B2AR ag, PfHsp90 yeast 2)

Bioassay records deposited in PubChem BioAssay by several laboratories.
